PubChem BioAssay
Inconclusive results are not listed. Calls of active or inactive are those of the source.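 Rule for the calls, unless noted: active = normalized viability below 100% at a tested concentration; inactive = the rest.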

Experiments:
[1] = growth inhibition of DIPG glioma cells, dose response, cell-based, SU-DIPG-XIII, MIPE5.0, CellTiter-Glo, qHTS (AID 1347064; cut-off not given, nearly all actives have AC50 up to about 23 µM;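 for AC50: cells exposed to compound for 48 hours before the viability read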); settings: SU-DIPG-XIII viability, CellTiter-Glo ATP luminescence
[2] = SU-DIPG-XXV glioma cell viability, MIPE5.0 library, qHTS (AID 1347068; cut-off not given, nearly all actives have IC50 up to about 30 µM)
[3] = sensitizers of A549 cells to miR-34 induction, primary screen, imaging, A549 dox-inducible miR-34, nuclei and caspase counts (AID 1347080;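 active = compounds whose cell count with miR-34 switched on is under 0.7 times the count with it off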); settings: A549 miR-34 inducible, Hoechst nuclei count, 48 h
[4] = modifiers of HSF1 nuclear foci, imaging, Selleck Cancer Library (AID 1347162; in the data active = plate-normalised HSF1 focus index below about 0.46); settings: human cells, at 10 µM; SSMD: measured here: HSF1 foci SSMD mean; cell count: measured here: cell number; plate-normalised HSF1 focus index: stronger effect = lower value
[5] = survival rescue of mitochondrial mutant cells in low glucose, primary screen, MELAS cybrids, Rieske KO mouse fibroblasts, CellTiter-Glo (AID 1508586;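 active = mean z-score across replicates of 1.96 or higher in either the MELAS or the Rieske mutant cell line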;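 note: z relative to plate mean and SD of compound and empty wells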)
[6] = ovarian cancer cell viability with rucaparib, profiling panel, oncology-focused library, rucaparib conditional (AID 1508598); settings: patient-derived ovarian cancer cells, CellTiter-Glo viability, 144 h, stronger effect = lower value
[7] = JHH-DIPG-1 glioma cell viability, MIPE5.0 library, CellTiter-Glo luminescence, qHTS (AID 1347067; cut-off not given, nearly all actives have AC50 up to about 26 µM;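 note: cells exposed to compound for 48 hours before readout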); settings: JHH-DIPG-1 glioma viability, CellTiter-Glo ATP luminescence
[8] = viability loss in pontine glioma line – cell-based, SU-DIPG-XXV, MIPE5.0, CellTiter-Glo, qHTS, dose response (AID 1347065; cut-off not given, nearly all actives have AC50 up to about 26 µM;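 note: cells exposed to compound for 48 hours before ATP readout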); settings: CellTiter-Glo ATP luminescence
[9] = SU-DIPG-VI glioma cell viability, MIPE4.0 library, CellTiter-Glo luminescence, qHTS (AID 1347066; cut-off not given, nearly all actives have AC50 up to about 30 µM;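 note: cells exposed to compound for 48 hours before readout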); settings: CellTiter-Glo ATP luminescence
[10] = stronger effect = lower value, cell number ratio, induced over uninduced
[11] = measured here: relative caspase fold change +Dox/-Dox
[12] = measured here: total cells with miR-34 induction, stronger effect = lower value
[13] = measured here: total cells without miR-34 induction
[14] = MELAS cybrid survival, CellTiter-Glo 48 h, stronger effect = higher value
[15] = Rieske KO mouse fibroblast survival, CellTiter-Glo 72 h
[16] = at 0.000305 µM, OCI-C5x cells, with rucaparib 10 µM, 100% = cells with rucaparib alone
[17] = at 0.000305 µM, OCI-C5x cells, without rucaparib
[18] = at 0.000305 µM, OCI-P5x cells, with rucaparib 20 µM, 100% = cells with rucaparib alone
[19] = at 0.000305 µM, OCI-P5x cells, without rucaparib
[20] = at 0.00122 µM, OCI-C5x cells, with rucaparib 10 µM, 100% = cells with rucaparib alone
[21] = at 0.00122 µM, OCI-C5x cells, without rucaparib
[22] = at 0.00122 µM, OCI-P5x cells, with rucaparib 20 µM, 100% = cells with rucaparib alone
[23] = at 0.00122 µM, OCI-P5x cells, without rucaparib
[24] = at 0.00488 µM, OCI-C5x cells, with rucaparib 10 µM, 100% = cells with rucaparib alone
[25] = at 0.00488 µM, OCI-C5x cells, without rucaparib
[26] = at 0.00488 µM, OCI-P5x cells, with rucaparib 20 µM, 100% = cells with rucaparib alone
[27] = at 0.00488 µM, OCI-P5x cells, without rucaparib
[28] = at 0.0195 µM, OCI-C5x cells, with rucaparib 10 µM, 100% = cells with rucaparib alone
[29] = at 0.0195 µM, OCI-C5x cells, without rucaparib
[30] = at 0.0195 µM, OCI-P5x cells, with rucaparib 20 µM, 100% = cells with rucaparib alone
[31] = at 0.0195 µM, OCI-P5x cells, without rucaparib
[32] = at 0.0781 µM, OCI-C5x cells, with rucaparib 10 µM, 100% = cells with rucaparib alone
[33] = at 0.0781 µM, OCI-C5x cells, without rucaparib
[34] = at 0.0781 µM, OCI-P5x cells, with rucaparib 20 µM, 100% = cells with rucaparib alone
[35] = at 0.0781 µM, OCI-P5x cells, without rucaparib
[36] = at 0.313 µM, OCI-C5x cells, with rucaparib 10 µM, 100% = cells with rucaparib alone
[37] = at 0.313 µM, OCI-C5x cells, without rucaparib
[38] = at 0.313 µM, OCI-P5x cells, with rucaparib 20 µM, 100% = cells with rucaparib alone
[39] = at 0.313 µM, OCI-P5x cells, without rucaparib
[40] = at 1.25 µM, OCI-C5x cells, with rucaparib 10 µM, 100% = cells with rucaparib alone
[41] = at 1.25 µM, OCI-C5x cells, without rucaparib
[42] = at 1.25 µM, OCI-P5x cells, with rucaparib 20 µM, 100% = cells with rucaparib alone
[43] = at 1.25 µM, OCI-P5x cells, without rucaparib
[44] = at 5 µM, OCI-C5x cells, with rucaparib 10 µM, 100% = cells with rucaparib alone
[45] = at 5 µM, OCI-C5x cells, without rucaparib
[46] = at 5 µM, OCI-P5x cells, with rucaparib 20 µM, 100% = cells with rucaparib alone
[47] = at 5 µM, OCI-P5x cells, without rucaparib

CCc1cc(Nc2nccc(-c3c(-c4ccc(OC)c(C(=O)Nc5c(F)cccc5F)c4)nc4ccccn34)n2)c(OC)cc1N1CCC(N2CCN(S(C)(=O)=O)CC2)CC1
1.23: fold change [3, 11]
6190: cell count [3, 12]
6540: cell count [3, 13]
6760: cell count [4]
active: AC50 [1] 5.25 µM | viability [6, 18] 97.3% | viability [6, 22] 99.8% | viability [6, 26] 98.3% | viability [6, 27] 98.5% | viability [6, 34] 93.1% | viability [6, 42] 97.9% | viability [6, 43] 88.3% | viability [6, 46] 92.9% | viability [6, 47] 90.5%
2.41: SSMD [4]
inactive: outcome [2] | fold change [3, 10] 0.946 | plate-normalised HSF1 focus index [4] 1.12 | z-score [5, 14] 0.319 | viability [6, 16] 118% | viability [6, 17] 127% | viability [6, 19] 105% | viability [6, 20] 112% | viability [6, 21] 120% | viability [6, 23] 104% | viability [6, 24] 116% | viability [6, 25] 121% | viability [6, 28] 112% | viability [6, 29] 119% | viability [6, 30] 102% | viability [6, 31] 103% | viability [6, 32] 122% | viability [6, 33] 132% | viability [6, 35] 100% | viability [6, 36] 174% | viability [6, 37] 152% | viability [6, 38] 103% | viability [6, 39] 103% | viability [6, 40] 178% | viability [6, 41] 174% | viability [6, 44] 176% | viability [6, 45] 196%
0.793: z-score [5, 15]

CN1CCN(c2nc(C3=C(c4c[nH]c5ccccc45)C(=O)NC3=O)c3ccccc3n2)CC1
7110: cell count [4]
8570: cell count [3, 13]
inactive: outcome [1] | outcome [7] | outcome [2] | fold change [3, 10] 0.982 | plate-normalised HSF1 focus index [4] 1.09 | z-score [5, 14] -0.37 | viability [6, 16] 105% | viability [6, 17] 102% | viability [6, 20] 116% | viability [6, 21] 119% | viability [6, 22] 102% | viability [6, 24] 112% | viability [6, 25] 120% | viability [6, 26] 106% | viability [6, 28] 114% | viability [6, 29] 122% | viability [6, 30] 102% | viability [6, 32] 113% | viability [6, 33] 116% | viability [6, 34] 110% | viability [6, 35] 101% | viability [6, 36] 109% | viability [6, 37] 129% | viability [6, 38] 117% | viability [6, 39] 107% | viability [6, 40] 114% | viability [6, 41] 122% | viability [6, 42] 115% | viability [6, 43] 109% | viability [6, 44] 129% | viability [6, 45] 135% | viability [6, 46] 141% | viability [6, 47] 109%
active: viability [6, 18] 96.2% | viability [6, 19] 83.9% | viability [6, 23] 88.4% | viability [6, 27] 97.3% | viability [6, 31] 96.2%
0.809: fold change [3, 11]
8410: cell count [3, 12]
1.44: SSMD [4]
0.177: z-score [5, 15]

Nc1nc(-c2nn(Cc3ccccc3F)c3ncccc23)ncc1C1CC1
active: AC50 [1] 11.8 µM
inactive: outcome [2]

CCc1cc(/C(C)=N/OCc2ccc(C3CCCCC3)c(C(F)(F)F)c2)ccc1CN1CC(C(=O)O)C1
inactive: outcome [9]
active: AC50 [8] 18.6 µM

CC1=C2C[C@H]3[C@@H](CC[C@@H]4C[C@H](NS(C)(=O)=O)CC[C@@]43C)[C@@H]2CC[C@@]2(C1)O[C@@H]1C[C@H](C)CN[C@H]1[C@H]2C
active: AC50 [8] 20.9 µM

CC(C)[C@@H](CS(=O)(=O)C(C)C)N1C(=O)[C@@](C)(CC(=O)O)C[C@H](c2cccc(Cl)c2)[C@H]1c1ccc(Cl)cc1
active: AC50 [8] 18.6 µM | AC50 [7] 23.5 µM

Cn1cc(-c2cc(Oc3cc(F)c(NC(=O)C4(C(=O)Nc5ccccc5)CC4)cc3F)ccn2)cn1
active: AC50 [8] 16.6 µM | AC50 [7] 18.6 µM

O=c1c(-n2ccnn2)c[nH]n1-c1cc(N2CCOCC2)ncn1
active: AC50 [8] 20.9 µM
inactive: outcome [7]

COc1cc2ncnc(Nc3cccc(Cl)c3F)c2cc1OC(=O)N1CCN(C)C[C@H]1C
inactive: outcome [1] | outcome [2]
